Experimental data published in PubChem BioAssay AID1508625 (Wald Lab, School of Medicine, Case Western Reserve …, 2021).

Assay: small molecules boosting NK-mediated OVCAR3 lysis – imaging, primary NK cells, calcein-AM imaging, primary screen (AID 1508625);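 further: compound given to NK cells 16 h before adding targets at 1.5 to 1 ratio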;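 on z-score: more negative robust z means stronger NK killing of tumor cells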
Conditions: OVCAR3 lysis by primary NK cells, at 5 µM; z-score: measured here: robust Z-score, single-point normalisation

Structure (SMILES)	corrected activity, negative = more killing	z-score
CCC(C)NC(=O)c1ccc2c(=O)n(Cc3ccccc3OC)c(=S)[nH]c2c1 (stereo not drawn)	-7.22%	-1.91
O=[N+]([O-])c1cccc(CN2CCN3CCCC3C2C2CCCCC2)c1 (stereo not drawn)	0.41%	0.179
COc1cc(OC)c(CNc2ccc(F)cc2C)cc1Br	-7.05%	-2.24
O=C(NCc1cccc(Cl)c1)c1ccc2c(=O)n(Cc3cccc(Br)c3)c(=S)[nH]c2c1	-6.41%	-2.04
COc1ccc(C2=NN(C(=O)c3ccc(Br)o3)C(c3ccc(N(C)C)cc3)C2)cc1OC (stereo not drawn)	-3.55%	-1.9
COc1ccc(-c2nocc2C(N)=O)cc1OC	-3.72%	-1.63
Cc1ccc(C(=O)O)c(C(=O)Nc2cccnc2)c1	-0.349%	-0.143
CCCCSc1nc2c([nH]c3ccccc32)c(=O)n1-c1ccc(F)cc1	-4.96%	-1.23
COc1ccc(C)cc1NC(=O)c1oc(=O)c2ccccc2c1-c1ccccc1	-11.3%	-2.78
COc1ccc(OC(C)C(=O)Nc2ccc(Br)cc2)cc1 (stereo not drawn)	-7.07%	-2.19
NC(C(=O)O)C(O)c1cccc([N+](=O)[O-])c1 (stereo not drawn)	-0.723%	-0.224
Cc1onc(-c2ccccc2)c1C(=O)Nc1cccc(Br)c1	-5.57%	-1.98
COc1cccc(CCNc2ccc(N3C(=O)C4CCC(C)CC4C3=O)cc2[N+](=O)[O-])c1 (stereo not drawn)	-3.2%	-1.17
Cc1oc2c(C)c3oc(=O)c(C)c(C)c3cc2c1-c1ccccc1	-1.87%	-0.558
Cc1cccc(C)c1NC(=O)c1sc2[nH]c(=O)c(C(=O)O)cc2c1N	-3.74%	-0.931
CC(C)NC1CCCc2c1[nH]c1ccc([N+](=O)[O-])cc21 (stereo not drawn)	-0.558%	-0.244
COc1ccccc1CNC(=O)CCS(=O)(=O)Cc1ccccc1C	-4.37%	-1.18
COc1ccc(C(N)=NOC(=O)CSc2ccccc2)cc1	-1.04%	-0.576
COc1cc(NS(=O)(=O)c2ccc(NC(=O)c3ccc(OC)c(OC)c3)cc2)ncn1	-3.26%	-1.01
CC(C(=O)NCCCN1CCOCC1)c1ccc([N+](=O)[O-])cc1 (stereo not drawn)	-5.52%	-3.07
CN1C(=O)C(=O)C(=C(O)c2ccc(Br)cc2)C1c1ccccc1 (stereo not drawn)	-1.99%	-0.867
O=C(c1cccc(F)c1)N1CCN=C1SCc1ccc(Br)cc1	-4.87%	-1.2
CSC1CCCCC1(O)CSc1nc2ccccc2o1 (stereo not drawn)	-4.44%	-1.67
Cc1cccc(N2C(=O)c3ccc(NC(=O)c4ccc(Br)cc4)cc3C2=O)c1	-3.53%	-1.25

Structure (SMILES)	corrected activity, negative = more killing	z-score
CCCSc1nc2c([nH]c3ccccc32)c(=O)n1-c1ccc(F)cc1	-3.57%	-0.888
COc1cc(C)c(NC(=O)c2ccccc2I)cc1C(C)C	-3.4%	-1.89
CCC(CC)NC(=O)c1cccc(OC)c1OC	-0.109%	-0.0486
CCOc1ccc2nc(SCCC(=O)Nc3ccc(OC)cc3)sc2c1	-5.58%	-2.99
O=C(Nc1ccc([N+](=O)[O-])cc1)c1cc2c(=O)n3ccccc3nc2s1	-3.21%	-0.91
CCOC(=O)C1=C(N)OC2=C(C(=O)CC(C)(C)C2)C1c1ccccc1[N+](=O)[O-] (stereo not drawn)	-1.89%	-0.587
CCc1ccc(N2C(=O)CSC2c2ccc(Br)cc2)cc1 (stereo not drawn)	-3.8%	-1.62
O=C1OC(c2ccccc2Cl)=NC1=Cc1cccs1	-0.515%	-0.219
CCOc1ccc(-n2c(SCc3ccccc3Cl)nc3c(c2=O)SCC3)cc1	-3.11%	-0.774
O=C1C2CC=C(Cl)CC2C(=O)N1CC1OCCc2ccccc21 (stereo not drawn)	-3.37%	-1.29
Cc1ccc2c(C)nc(SCc3ccc(Cl)cc3)nc2c1	-2.17%	-0.674
COc1ccc(N(CC(=O)Nc2c(C)n(C)n(-c3ccccc3)c2=O)S(C)(=O)=O)c(OC)c1	-0.645%	-0.246
Cc1cc(C)cc(-n2cnc3cc(C(=O)NC4CCCCC4C)ccc32)c1 (stereo not drawn)	-2.86%	-0.771
Clc1ccccc1[C@@H]1Nc2ccccc2[C@@H]2C=CC[C@@H]21	-1.75%	-0.523
Cc1ccc(OCCCN2CCNCC2)c([N+](=O)[O-])c1	-1.55%	-0.864
CCOc1ccccc1C(=O)Nc1ccc(S(=O)(=O)N2CCCCC2C)cc1 (stereo not drawn)	-4.3%	-1.33
O=C(O)CSCCC(=O)Nc1ccc(F)cc1	-7.17%	-1.93
CCC(Oc1ccccc1)C(=O)N1CCC(C(N)=O)CC1 (stereo not drawn)	-2.95%	-1.64
O=C(Nc1ccccc1Cl)c1cccc([N+](=O)[O-])c1	-1.44%	-0.51
O=C1NC(=S)SC1=Cc1cc(Cl)ccc1O	-4.39%	-1.87
O=C(NN=Cc1ccc[nH]1)C(O)c1ccccc1 (stereo not drawn)	-2.59%	-0.823
CCC(=O)Nc1ccc(Cl)c(NC(=O)COc2ccc(Br)cc2)c1	-0.00546%	-0.00304
COc1ccc(C=Nc2ccc(C(N)=O)cc2)cc1	-2.24%	-0.885
Cc1sc2c(c1C)c(=O)n(CCc1ccccc1)c(=O)n2Cc1cccc([N+](=O)[O-])c1	-2.58%	-0.733

Structure (SMILES)	corrected activity, negative = more killing	z-score
CC(C(=O)NCCC1=CCCCC1)c1ccc([N+](=O)[O-])cc1 (stereo not drawn)	-0.521%	-0.29
Cc1ccc(S(=O)(=O)n2nnc3ccccc32)c(C)c1C	-4.06%	-1.51
O=C(Cn1cnc2sc3c(c2c1=O)CCCC3)NCCCC(=O)Nc1ccccc1F	-3.19%	-1.01
CCOc1ccc(NC(=O)c2c(NCc3ccncc3)sc3c2CCCCC3)cc1	-0.239%	-0.0869
CN1C(=O)c2ccccc2C(C(=O)NCCCN2CCCCCC2)C1c1cccs1 (stereo not drawn)	-5.67%	-1.41
CCOC(=O)c1conc1-c1cccs1	-0.622%	-0.198
COc1ccc(OCCCN2CCc3ccccc3C2)cc1	-4.65%	-2.58
CC(=O)c1ccc(NC(=O)c2ccc(C)c([N+](=O)[O-])c2)cc1	-3.69%	-1.31
COc1ccc(C(N)=NOC(=O)c2cc(Cl)ccc2Cl)cc1	-1.41%	-0.786
FC(F)(F)c1ccc(Oc2cccc(C(F)(F)F)c2)nc1	-1.98%	-1.1
CN(C(=O)c1cnc2n(c1=O)CCS2)c1ccccc1	-7.51%	-2.39
CCOc1ccc2nc(SCC(=O)NC3CC3)sc2c1	-5.49%	-1.7
COc1cc(OC)c(CN2CCN3CCCC3C2C)cc1Br (stereo not drawn)	-2.76%	-1.21
COc1ccccc1C(=O)CC1(O)C(=O)Nc2ccccc21 (stereo not drawn)	-4.9%	-1.82
CC(=O)c1cccc(NC(=O)COc2ccccc2C)c1	-1.74%	-0.9
CC(C)c1ccc(CNc2c([N+](=O)[O-])c(=O)oc3ccccc23)cc1	-0.839%	-0.312
COC(=O)c1ccc(COC(=O)c2cnccn2)cc1	-1.44%	-0.802
O=C(Nc1ccc(Cl)cc1)c1ccc(F)c(S(=O)(=O)N2CCOCC2)c1	-4.69%	-1.77
CCOc1ccc(NS(=O)(=O)c2ccc3[nH]cc(C(=O)NCC4CCCO4)c(=O)c3c2)cc1 (stereo not drawn)	-2.15%	-0.527
CCOCCCNC(=O)c1ccc(N2CCCC2=O)cc1	-4.67%	-1.26
CCOc1ccc(OCC(=O)NC(C)C)cc1	-5.07%	-2.82
CCCCOc1ccc(C(=O)N2N=C(C)CC2(O)C(F)(F)F)cc1 (stereo not drawn)	-6.48%	-2.66
Cc1c(C(=O)Nc2ccccc2O)cccc1[N+](=O)[O-]	-4.28%	-1.61
CCOc1ccc(-n2c(SCC(=O)c3ccccc3)nc3c([nH]c4ccccc43)c2=O)cc1	-9%	-2.24

Structure (SMILES)	corrected activity, negative = more killing	z-score
CN(C)c1ccc(C=C(C(=O)c2ccccc2)c2nc3ccccc3[nH]2)cc1	-1.99%	-1.03
CCN(CC)S(=O)(=O)c1ccc(C(=O)Nc2nc(-c3ccccc3)c(C(C)=O)s2)cc1	-2.77%	-0.984
O=C1NC(=S)N(c2ccc(Cl)cc2)C(=O)C1=Cc1cc(Br)ccc1O	-3.58%	-1.85
N#Cc1c(NC(=O)c2ccc(Cl)c(S(=O)(=O)N3CCOCC3)c2)sc2c1CCCC2	-5.49%	-1.95
COc1ccc(OC)c(CN2CCN(Cc3ccccc3[N+](=O)[O-])CC2)c1	-3.74%	-1.67
Cc1c(Cl)cccc1N=Cc1ccc(O)cc1	-1.33%	-0.563
CCC(=O)NC(Nc1ccccc1Cl)(C(F)(F)F)C(F)(F)F	-0.701%	-0.276
Cc1cc(Br)cc2c(N=NC(=O)c3ccccc3)c(O)[nH]c12	-1.64%	-0.646
N#Cc1cc2c(N)c(C(=O)Nc3ccccc3Oc3ccccc3)sc2nc1N	0.0831%	0.0248
CCN1C(=O)c2cccc3c(NC(=O)C45CC6CC(CC(C6)C4)C5)ccc1c23	-12.5%	-2.63
O=C(NCc1ccccc1)c1ccc2c(=O)n(-c3cc(C(F)(F)F)ccc3Cl)c(=S)[nH]c2c1	-5.46%	-1.74
COc1ccc(N2CCN(C(=O)c3ccc4ccccc4n3)CC2)cc1	-1.53%	-0.85
COc1ccc(OC)c(NC(=O)c2cc3cccc(OC)c3oc2=O)c1	-3.03%	-1.31
COc1ccc2nc3oc(C(=O)NCCc4ccc(Cl)cc4)cc3cc2c1	-5.81%	-1.43
Cn1c(SCC(=O)Nc2cccc3ccccc23)nc2c([nH]c3ccccc32)c1=O	-9.34%	-2.32
CCOc1ccc(S(=O)(=O)Nc2ccc(OC(F)(F)F)cc2)c2cccnc12	-1.89%	-0.602
CCc1ccc(NS(=O)(=O)c2ccc3[nH]cc(C(=O)N(C)Cc4ccccc4)c(=O)c3c2)cc1	-2.32%	-0.569
Cc1ccc(NC(=O)CSc2nc3c([nH]c4ccccc43)c(=O)n2-c2ccc(F)cc2)cc1	-5.11%	-1.27
Cc1ccc(C(=O)CC2(O)C(=O)N(C(C)C)c3ccccc32)c(C)c1 (stereo not drawn)	-3.79%	-1.13
O=C(c1ccccc1F)N1CCN(c2cc(N3CCCCC3)c(F)cc2[N+](=O)[O-])CC1	-2.72%	-0.843
COc1ccc2cc3cc(C(=O)NCCCN4CCN(Cc5ccccc5)CC4)oc3nc2c1	-0.58%	-0.142
CCOC(=O)c1c(-c2ccccc2)csc1NC(=O)CSc1nc2ccccc2o1	25.2%	7.82
